According to PubChem BioAssay (NCI):
This is part of a sample that, as a whole, favours compounds with a hit. Of some 83,000 tested, about 20% had one in any assay.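 Single-dose data. Exposure time 48 hours. Values below 10 considered active.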 A number with no mark means an inactive call. The source made the active and inactive calls.

Tested on: HL-60(TB) leukemia
Assay: NCI-60 one-dose screen, 48 h (100 = growth as untreated, 0 = no growth, -100 = all killed)
Conditions: 10 µM unless noted
Method: Growth inhibition of the HL-60(TB) human tumor cell line is measured as a screen for anti-cancer activity. Cells are grown in 96 well plates and exposed to the test compound for 48 hours. Compounds are tested at a single concentration, which is 10^-5 M for most compounds. The reported endpoint is percent growth (GI% or GIPRCNT), where numbers from 0 - 100% represent growth inhibition, and numbers from -100% - 0 represent cell death. For example, a value of 40 represents 60% growth inhibition. A value of 0 means no net growth occurred over the course of the experiment. A value of -40 indicates 40% of cells at the beginning of the experiment died by the end of the experiment. A value of -100 means all cells are dead at the end of the experiment.
NCI-60 Human Tumor Cell Lines Screen was performed using the standard one-dose NCI protocol, which is described in more detail at https://dtp.cancer.gov/discovery_development/nci-60/default.htm.
Compounds with GIPRCNT values below 10 were considered active. Activity score was based on GIPRCNT using the following formula: […]
Score is 0 for GIPRCNT values of 100 or above, 50 for GIPRCNT values of 0, and 100 for GIPRCNT values of -100.

SMILES	growth
CSc1ccc(NC(=O)c2ccc3nn(/C(C#N)=C/c4ccccn4)nc3c2)cc1	-18.9% (active)
COc1cccc(COc2ccc(NC(=O)Nc3ccc(Cl)c(C(F)(F)F)c3)cc2)c1	17.8%
COc1ccc(-c2ccnc(SCc3cc4ccccc4[nH]c3=O)n2)cc1	34.1%
CCC[Se]C(=O)c1ccc(C(=O)[Se]CCC)s1	-26.7% (active)
C=C1CC[C@@H]2[C@]3(C)COC(c4ccco4)O[C@@H]3CC[C@@]2(C)[C@@H]1C/C=C1/C(=O)OCC1OC(C)=O (stereo not given in full)	-5.13% (active)
C/C(=N\N=C\c1ccc(Cl)c([N+](=O)[O-])c1)c1ccc2c(c1)Nc1ccccc1S2	51%
CN(C)CCOc1ccc(C(=O)C2[C@H](c3ccc(Cl)cc3)[C@@H](c3ccccc3)NC23C(=O)Nc2ccc(Br)cc23)cc1 (stereo not given in full)	-60.6% (active)
CN(CCF)c1ccc(/C=C/C(=O)c2ccc(N)cc2O)cc1	58%
S=C(Nc1ccc(OCc2nc3ccc(Cl)cc3[nH]2)cc1)NC1CCCCC1	-37.1% (active)
O=C(Nc1ccc(Cl)c([N+](=O)[O-])c1)Nc1ccc(Cl)c([N+](=O)[O-])c1	2.93% (active)
COc1ccc(NC(=O)[C@H](CO)NC(=O)OC(C)(C)C)cc1C(=O)Nc1cccc(C2CC(=O)c3c(cc(OC)c(OC)c3OC)O2)c1 (stereo not given in full)	58.1%
CCCSc1nnc(-c2c(C)nc3sccn23)o1	98.3%
COc1ccc(/C=N/N=C(\C)c2ccc3c(c2)Nc2ccccc2S3)cc1O	34.2%
CCC(=O)c1cc(C(=O)OC)c2ccc3c4ccccc4ccc3n12	103%
COc1cc(C2CC(c3ccccc3)=Nc3c(N)nc(N)nc3N2)ccc1Oc1nc(NCCO)nc(N2CCOCC2)n1 (stereo not given)	93.5%
COc1sc(/C=N/NC(=O)c2[nH]c3ccc(Br)cc3c2-c2ccccc2)cc1Br	-37.7% (active)
Cc1cc(C2(c3cc(C)c(OCC(O)CNc4c(C)n(C)n(-c5ccccc5)c4=O)cc3C(C)C)OC(=O)c3ccccc32)c(C(C)C)cc1OCC(O)CNc1c(C)n(C)n(-c2ccccc2)c1=O (stereo not given)	0.434% (active)
O=C(CSc1nc2sc3c(c2c(=O)n1-c1ccc(Cl)cc1)CCCC3)NNC(=O)c1ccc(Br)cc1	91.1%
Clc1cccc(-c2ccc(OCCCN3CCN(c4ccncc4)CC3)cc2)c1	-53.9% (active)
Cn1cc(-c2cc(N)n3nc(-c4cn(C)c5ccccc45)cc3n2)c2cc(Br)ccc21	-32.3% (active)

SMILES	growth
NC(=O)c1ccc(-c2ccc3ncnc(N4CCc5cc(F)c(Cl)cc54)c3c2)cn1	64.9%
Cc1nn(-c2ccccc2)c2nc(C)n(CC(=O)N/N=C/c3ccccc3O)c(=O)c12	7.2% (active)
CC1(c2ccccc2)NC(=O)N(CC(=O)Nc2ccc(C(=O)/C=C/c3ccc(Cl)cc3)cc2)C1=O (stereo not given)	-27.7% (active)
COc1ccc2c(c1)c(-c1cc3nc(-c4cn(C)c5ncccc45)cc(N)n3n1)cn2C	-66.3% (active)
Cn1cc(-c2nnc(N)nc2-c2c[nH]c3ccc(F)cc23)c2cccnc21	10.2%
N/C(=N\c1nc2ccccc2s1)NC(=O)Nc1c(Cl)cccc1Cl	17.9%
O=C(NNc1ccccc1)n1c(=O)c2ccccc2c(=O)n1-c1ccccc1	82.7%
C=C1CC[C@@H]2[C@]3(C)COC(c4cn[nH]c4-c4ccc(OC)cc4)O[C@@H]3CC[C@@]2(C)[C@@H]1C/C=C1/C(=O)OCC1O (stereo not given in full)	1.59% (active)
COc1ccc(CCN2C(=O)/C(=C/c3csc(C#N)n3)SC2=S)cc1	-23.8% (active)
CO[C@@H]1CSS[C@H]1Cn1nc(-c2ccc(Oc3ccccc3)cc2)c2c(N)ncnc21	25.8%
Nc1cc2ccccc2c(=O)n1NC(=O)c1ccccc1	101%
CN1CCN(C(=O)Oc2cc3c(c4ccccc24)[C@H](CCl)CN3C(=O)c2cc3cc(OCCCN4CCC4)ccc3[nH]2)[C@H]2CSSC[C@H]21	-22.8% (active)
COc1ccc([C@H]2C(C(=O)c3ccc(Cl)cc3)C3(N[C@@H]2c2ccccc2)C(=O)Nc2ccccc23)cc1 (stereo not given in full)	29.2%
Cc1ccc(/C(CSc2nnc(-c3c[nH]c4ccccc34)n2-c2ccccc2)=N/O)cc1	-13.8% (active)
O=c1c2ccccc2nc(COc2ccccc2)n1/N=C/c1ccc(N2CCCC2)cc1	101%
CS(=O)(=O)Nc1ccc(-c2ccc3c(c2)ncn3-c2ccc(NC(=O)Nc3ccc(Br)cc3)cc2)cc1	-42% (active)
N#CC1=C(c2cccs2)Nc2c(c(-c3ccccc3)nn2-c2ccccc2)C12C(=O)Nc1ccccc12 (stereo not given)	0.7% (active)
COc1c(F)ccc(C(=O)Nc2ccc3nc(NC(=O)C4CCCN(S(=O)(=O)c5cccc(Br)c5)C4)sc3c2)c1F (stereo not given)	80.6%
COc1ccc2[nH]c(O)c(N=Nc3nc(-c4ccc(C#N)cc4)cs3)c2c1	84.4%
O=C(N=Nc1c(O)[nH]c2ccc(Br)cc12)c1ccc2nc(-c3ccccc3)[nH]c2c1	30.9%
